# Compound activity (PubChem)
# NS1 inh = blocks influenza NS1 protein function. Potency, µM (top dose mostly 46.1 µM), without a hit: top-dose activity, positive = more growth. 0.4% of 270,000 active. AID 2326; calls by dose curve; note: actives are rising curves; nearly all actives have a fitted effect of over 50% in size
#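 In this qHTS, NS1 from influenza A is expressed in budding yeast, where it slows growth. Cells are switched from glucose to 2% galactose medium (pH 6.0, -URA), treated with compound, and growth recovery is read at OD600.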
# Cruzain inh noDet = blocks cruzain activity in detergent-free assay; P25779; AID 1476; 2.3% of 200,000 active; Potency, µM, without a hit: max response, negative = inhibition, hits mostly inhibitors; purified cruzain, Z-FR-AMC fluorescence, no detergent;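 note: plate controls were enzyme without inhibitor for no effect and buffer without enzyme for full effect; nearly all actives have a fitted effect of over 40% in size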
# Target sequence (P25779 123-467 limits assumed): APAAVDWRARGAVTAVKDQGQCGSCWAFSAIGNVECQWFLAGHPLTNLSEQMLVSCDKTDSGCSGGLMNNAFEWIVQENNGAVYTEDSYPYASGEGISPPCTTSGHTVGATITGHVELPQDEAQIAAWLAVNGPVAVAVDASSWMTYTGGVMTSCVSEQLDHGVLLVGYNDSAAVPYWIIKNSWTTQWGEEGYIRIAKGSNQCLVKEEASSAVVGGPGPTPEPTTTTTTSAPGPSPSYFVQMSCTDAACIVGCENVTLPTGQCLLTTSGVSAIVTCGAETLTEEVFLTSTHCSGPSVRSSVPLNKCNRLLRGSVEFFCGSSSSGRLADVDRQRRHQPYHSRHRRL
#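 Detergent-free condition (0.00005% Triton X-100) in acetate buffer pH 5.5 with DTT. 1.5 nM enzyme and compound were pre-mixed 15 min, then 2 uM Z-FR-AMC substrate added; reaction progress from fluorescence change between first and third reads (60 s).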
# Cruzain Triton = blocks cruzain activity in presence of Triton detergent | P25779 | purified cruzain, Z-FR-AMC fluorescence, 0.01% Triton | Potency, µM, for inactives: max response, negative = inhibition, hits mostly inhibitors | 0.43% of 200,000 active | AID 1478;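 note: plate controls were neutral wells for no effect and buffer without enzyme for full effect; nearly all actives have a fitted effect of over 40% in size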
#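 In this qHTS format, compounds are incubated with 1.5 nM cruzain for 15 min at room temperature before 2 uM Z-FR-AMC is added. Release of AMC is followed at 360/450 nm, and progress is taken as the 60 s fluorescence difference.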
# An asterisk follows results filed as active; ? = inconclusive; / = no result given. The entries come from a sample that favours hits as a whole. Unless noted, calls come from the whole dose curve; as a rule, active = well fitted curve in the direction sought with a large enough effect; inconclusive = small, poorly fitted or top-dose-only effect, or another doubt; inactive = no such curve, though single readings can be large; an effect the other way counts as inactive or inconclusive. Potency is the fitted concentration of half-maximal effect.
SMILES,NS1 inh,Cruzain inh noDet,Cruzain Triton
O=C(Nc1ccc(C(=O)N2CCN(c3ccccc3F)CC2)cc1)c1nsc2ccccc12,/,?,0%
Cc1ccc(-n2c(O)c(C=Nc3ccc4c(c3)OCO4)c3ccccc3c2=O)cc1C,5%,10µM*,-1%
Cc1cccc(Cn2c(SCc3ccc(C(=O)NCCc4ccccc4)cc3)nc3ccncc32)c1,/,-12%,-7%
O=C(Nc1ccc(/C=C/c2nc3ccccc3o2)cc1)c1c(F)cccc1F,7%,10µM*,-1%
Cc1ccc2nc(C3CCN(C(=O)NCc4ccccc4)CC3)[nH]c2c1,-4%,-3%,0%
COCCNc1oc(/C=C/c2ccccc2)nc1C#N,-5%,/,/
Cc1ccc(S(=O)(=O)Nc2ccc3c(c2)c2c(n3S(=O)(=O)c3ccc(C)cc3)CCCC2=O)cc1,15%,7.9µM*,-5%
Cc1cccc(CNc2nc(-c3ccoc3)nc3ccccc23)c1,/,?,-6%
Cc1ccc(-c2nn(-c3cc(Cl)ccc3[N+](=O)[O-])c(=O)c3ccccc23)cc1C,26%,13µM*,0%
Cc1ccc(C(=O)c2c(N)c(-c3nc(-c4ccc5c(c4)OCO5)cs3)c3ccccn23)cc1C,/,1.6µM*,-4%
COc1ccc(Cn2ccc3nc(C)c(C(=O)Nc4ccc(OC(F)(F)F)cc4)cc3c2=O)cc1,/,?,-5%
O=C(Nc1ccccc1C(F)(F)F)c1ncoc1-c1ccco1,/,-6%,-8%
COc1cccc(C2C3=C(N=c4s/c(=C\c5ccc(O)cc5)c(=O)n42)c2ccccc2CC3)c1OC (configuration not stated),15%,?,-2%
Cc1nc(NC(=O)c2ccccc2)sc1-c1csc(NCCc2ccccc2)n1,27%,?,-9%
CCc1nnc(NC(=O)c2ccc(Cl)c(S(=O)(=O)N3CCc4ccccc43)c2)s1,14%,13µM*,-5%
Cc1cc(N2CCOCC2)nc2ccc(NC(=O)CCC(=O)N3CCN(c4ccccc4)CC3)cc12,13%,/,/
COc1ccc(CNc2ncnc3ccc(-c4ccc(N(C)C)cc4)cc23)c(OC)c1,/,?,-1%
O=C(COC(=O)CCOc1ccccc1)Nc1ccc(Cl)cn1,3%,-2%,-5%
Clc1ccc(-c2nnc3sc(-c4ccc(Br)o4)nn23)cc1,11%,?,2%
COc1ccc(C2c3c(n(C)c4ccccc34)C(=O)N2CC(=O)Nc2cccc(Cl)c2C)cc1 (configuration not stated),/,?,-6%
Cc1cc(N2CCC(C(=O)Nc3ccc(Cl)cc3)CC2)n2nc(C)c(-c3ccc(Cl)cc3)c2n1,/,-4%,0%
O=C(NC1CCCCC1)c1c[nH]c2ccc(S(=O)(=O)Nc3ccccc3F)cc2c1=O,/,-9%,-13%
COc1cc(SC#N)ccc1N=Cc1c(C)[nH]n(-c2ccc(Cl)cc2)c1=O,1%,20µM*,0%
COc1ccc(CNC(=O)c2cc(Nc3ccc(C)cc3C)nc3ccccc23)cc1,/,9%,-10%
CCOC(=O)C(NC(=O)CCC(=O)Nc1ccc(S(N)(=O)=O)cc1)C(O)c1ccccc1 (configuration not stated),?,9%,0%
SMILES,NS1 inh,Cruzain inh noDet,Cruzain Triton
CCC(C)c1ccc(OCC(=O)Nc2ccc3[nH]c(=O)[nH]c3c2)cc1 (configuration not stated),18%,25µM*,-2%
COc1ccc2[nH]cc(CCNc3nc(-c4ccccc4CN(C)C)nc4ccccc34)c2c1,/,1%,1%
COc1ccc2c(c1)C(=O)[C@H](OC(=O)Nc1ccc(C)c(Br)c1)[C@@H](c1ccc(OC)c(Br)c1)O2,/,?,-1%
O=[N+]([O-])c1cc(/C=N\Nc2nccs2)ccc1O,-64%,32µM*,18µM*
COc1ccccc1[C@@H]1C(c2ccccc2)=NN(c2ccc(Br)cc2)[C@H]1C(=O)N1CCOC1=O,/,18µM*,0%
COc1ccccc1CNC(=O)CCC1N=C2c3ccccc3N=C(SCC(=O)NCCc3ccc(OC)c(OC)c3)N2C1=O (configuration not stated),/,?,-2%
CCCOc1ccc(NC(=O)C(=O)NCCCN2CCOCC2)cc1,/,1%,-3%
CCc1nc2cccnc2n1-c1ccc(CC(=O)Nc2ccccc2Cl)cc1,/,1%,13µM*
CCc1ccc(N(CC)C(=O)Cn2c(=O)oc3ccccc32)cc1,/,5%,-3%
CCc1nc2cccnc2n1-c1ccc(CC(=O)Nc2ccc(C)cc2)cc1,/,2%,-10%
COc1ccc(C2C(C#N)=C(N)N(c3ccccc3)C3=C2C(=O)CCC3)cc1Cn1cc([N+](=O)[O-])cn1 (configuration not stated),23%,20µM*,-1%
CCc1cccc2c(-c3ccccc3)nc(SCC(=O)Nc3ccccc3)nc12,/,-12%,3%
Fc1ccc(N2CCN(c3ncnc4onc(-c5ccc(Cl)cc5)c34)CC2)cc1,/,4%,-8%
O=c1c2c(n3nnnc3n1Cc1ccccc1)-c1ccccc1CC21CCCC1,-10%,25µM*,4%
Cc1nc2c(C(=O)NCCCN(CC(C)C)CC(C)C)cnn2c(C)c1Cc1c(F)cccc1Cl,/,6%,0%
CCOc1ccc(-c2nnc(SCC(=O)Nc3cccc(C#N)c3)o2)cc1,/,25µM*,25µM*
COc1ccccc1[C@@H]1C(c2cccc(Cl)c2)=NN(c2ccccc2)[C@H]1C(=O)N1CCOC1=O,15%,25µM*,1%
COc1ccc2[nH]cc(CCNc3ccnc(-c4ccc(N(C)C)cc4)n3)c2c1,/,?,-7%
COCCN=C1OC(=O)N2C(=O)C3=C4C(C[C@H]5C(=O)N(c6ccccc6)C(=O)[C@H]5[C@H]4[C@@]12Cc1ccccc1)[C@H]1C(=O)N(c2ccccc2)C(=O)[C@H]1[C@H]3C (some centres not stated),/,?,3%
COc1ccc(-n2c(=O)c(-c3ccccc3)nc3cnc(N4CCOCC4)nc32)cc1,/,-2%,-1%
O=c1[nH]c2ccc(Cl)cc2c(O)c1-c1ccccc1,-4%,0%,1%
Cc1ccc2c(Cl)cc(Cl)c(OCC(=O)Nc3cccc(S(=O)(=O)N(C)C)c3)c2n1,-1%,13µM*,-2%
CCCCNc1nc(C)nc2c1nc(-c1ccccc1)n2CC1CCN(C)CC1,/,-2%,-11%
CCC1(CC)Cc2ccccc2-c2nc(-c3ccccc3)oc(=O)c21,1%,?,-1%
CC(=O)Oc1ccc(/C=C/C(=O)CC2OC(Oc3cc(OC(C)=O)c4c(c3)O[C@@H](c3ccc(OC(C)=O)cc3)CC4=O)C(OC(C)=O)C(OC(C)=O)C2OC(C)=O)cc1 (some centres not stated),/,-3%,0%
SMILES,NS1 inh,Cruzain inh noDet,Cruzain Triton
O=c1cc(CN2CCN(c3cccc(Cl)c3)CC2)c2cc(O)c(-c3ccccc3)cc2o1,6%,7.9µM*,4%
COC(=O)c1cc2c(=O)n3ccccc3nc2n(C)c1=N,-7%,?,11µM*
CCOc1ccccc1NC(=O)C(C)Sc1cc(-c2ccccc2)nc(C)n1 (configuration not stated),/,-6%,-7%
CC(C)N=C=NC(C)C,/,-4%,2%
Cc1ccccc1OCC(=O)N/N=C/c1cccc(Oc2ccc([N+](=O)[O-])cc2[N+](=O)[O-])c1,19%,?,-3%
COc1cc2c(cc1OC)C(COc1ccc3c(C)cc(=O)oc3c1)N(C(=O)c1cccc(C)c1)CC2 (configuration not stated),/,-5%,8%
Cc1noc(C)c1S(=O)(=O)N(CC(=O)NCCc1ccc(Cl)cc1)c1ccc(C(C)C)cc1,/,-3%,-1%
COc1ccc(C2CC(c3ccccc3)=NN2C(=O)COC(=O)c2ccc(Cl)nc2)cc1 (configuration not stated),15%,-28%,-5%
CCn1c2ccccc2c2cc(NC(=O)CSc3nnc(-c4ccccc4)o3)ccc21,1%,20µM*,3%
